Test results: PubChem BioAssay (EPA / NIEHS)
Inconclusive results are not listed. The source made the active and inactive calls. Rule for the calls: active = hit-call score of the fitted dose curve at least 0.9, where 1 is the maximum; inconclusive = response in the unintended direction; inactive = score below 0.9.

Legend:
[1] = molecular target: Estrogen receptor beta (Homo sapiens) (UniProt Q92731); assay: OT_ER_ERbERb_1440: Odyssey Thera (OT) 24-hour HEK293T Protein-Complementation Assay for Estrogen Receptor-beta/-beta Homodimer (AID 2283380);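 note: scored as signal increase over DMSO baseline for both agonists and antagonists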
Summary of the method: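 HEK293T cells stably expressing ER beta LBD (aa 310-547) homodimer fragment-complementation reporter, dosed 24 h. Cells formaldehyde-fixed, Draq5-stained; gain in nuclear (agonist) or nuclear plus cytoplasmic (antagonist) fluorescence versus DMSO read by laser scanning cytometry.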

[2] = molecular target: Retinoic acid receptor RXR-alpha (Homo sapiens) (UniProt P19793); assay: OT_NURR1_NURR1RXRa_0480: Odyssey Thera (OT) 8-hour HEK293T Protein Complementation Assay for Nurr1/retinoid X receptor (RXR) (AID 2283385)
Summary of the method: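 HEK293T cells expressing Nurr1 and RXRα fused to reporter fragments were dosed with compound for 8 hours. Complex formation was read as fluorescence intensity and analysed as gain of signal against DMSO as baseline.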

[3] = molecular target: Retinoic acid receptor RXR-alpha (Homo sapiens) (UniProt P19793); assay: OT_NURR1_NURR1RXRa_1440: Odyssey Thera (OT) 24-hour HEK293T Protein Complementation Assay for Nurr1/retinoid X receptor (RXR) (AID 2283386)
Summary of the method: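 HEK293T cells were dosed with compound and read 24 h later by fluorescence intensity in a protein-fragment complementation format, where Nurr1–RXRα interaction reconstitutes a split reporter. Activity was fitted as gain of signal relative to DMSO baseline.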

[4] = molecular target: Estrogen receptor (Homo sapiens) (UniProt P03372); assay: OT_ERa_GFPERaERE_0120: Odyssey Thera (OT) 2-hour HeLa Transcription Induction Assay for Estrogen Receptor (AID 2283382)
Summary of the method: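 HeLa cells were dosed with test chemical and read 2 hours later for GFP-ERα/ERE-linked fluorescent protein induction by fluorescence microscopy. Gain-of-signal was fitted relative to DMSO baseline, quantified by high content image analysis.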

[5] = molecular target: Bile acid receptor (Homo sapiens) (UniProt Q96RI1); assay: OT_FXR_FXRSRC1_0480: Odyssey Thera (OT) 8-hour HEK293T Protein-Complementation Assay for Farnesoid X receptor/SRC-1 Co-activator (AID 2283383)
Summary of the method: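 HEK293T cells expressing FXR and SRC-1 fused to reporter fragments were dosed with compound for 8 h; fluorescence from the reconstituted reporter marked co-activator recruitment. Gain of signal was fitted against the DMSO baseline.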

Chain of Estrogen receptor beta (Homo sapiens) (Q92731 whole entry, looked up, the tested form may be a part): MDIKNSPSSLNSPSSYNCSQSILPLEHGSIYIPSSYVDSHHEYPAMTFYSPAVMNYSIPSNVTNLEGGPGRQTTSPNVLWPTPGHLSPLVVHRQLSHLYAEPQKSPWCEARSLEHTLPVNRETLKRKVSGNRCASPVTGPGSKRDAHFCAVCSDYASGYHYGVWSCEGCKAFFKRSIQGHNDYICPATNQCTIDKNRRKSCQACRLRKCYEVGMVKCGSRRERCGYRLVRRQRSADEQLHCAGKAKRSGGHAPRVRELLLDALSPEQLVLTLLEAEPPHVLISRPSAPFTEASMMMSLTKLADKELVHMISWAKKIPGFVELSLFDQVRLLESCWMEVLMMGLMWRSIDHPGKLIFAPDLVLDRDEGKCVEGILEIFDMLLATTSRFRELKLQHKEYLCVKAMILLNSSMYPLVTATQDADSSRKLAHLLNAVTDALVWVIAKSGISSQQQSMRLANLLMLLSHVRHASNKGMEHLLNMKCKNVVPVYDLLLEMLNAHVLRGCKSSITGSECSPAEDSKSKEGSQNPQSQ
Chain of Estrogen receptor (Homo sapiens) (P03372 whole entry, looked up): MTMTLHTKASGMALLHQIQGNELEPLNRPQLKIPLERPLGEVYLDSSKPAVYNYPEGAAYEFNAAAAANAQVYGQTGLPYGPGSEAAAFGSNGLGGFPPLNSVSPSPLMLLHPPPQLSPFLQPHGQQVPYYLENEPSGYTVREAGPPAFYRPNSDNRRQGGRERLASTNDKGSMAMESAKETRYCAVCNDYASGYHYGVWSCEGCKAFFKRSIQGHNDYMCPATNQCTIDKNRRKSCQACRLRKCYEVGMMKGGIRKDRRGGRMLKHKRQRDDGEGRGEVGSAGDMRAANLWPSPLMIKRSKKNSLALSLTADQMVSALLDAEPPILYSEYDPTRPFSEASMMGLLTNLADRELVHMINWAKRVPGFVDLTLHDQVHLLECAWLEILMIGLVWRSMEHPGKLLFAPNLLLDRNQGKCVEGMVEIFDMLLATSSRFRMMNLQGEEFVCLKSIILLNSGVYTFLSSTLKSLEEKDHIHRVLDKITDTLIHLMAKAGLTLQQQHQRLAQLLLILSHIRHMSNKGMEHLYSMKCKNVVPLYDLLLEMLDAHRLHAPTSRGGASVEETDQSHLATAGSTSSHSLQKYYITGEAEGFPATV
Chain of Retinoic acid receptor RXR-alpha (Homo sapiens) (P19793 whole entry, looked up, the tested form may be a part): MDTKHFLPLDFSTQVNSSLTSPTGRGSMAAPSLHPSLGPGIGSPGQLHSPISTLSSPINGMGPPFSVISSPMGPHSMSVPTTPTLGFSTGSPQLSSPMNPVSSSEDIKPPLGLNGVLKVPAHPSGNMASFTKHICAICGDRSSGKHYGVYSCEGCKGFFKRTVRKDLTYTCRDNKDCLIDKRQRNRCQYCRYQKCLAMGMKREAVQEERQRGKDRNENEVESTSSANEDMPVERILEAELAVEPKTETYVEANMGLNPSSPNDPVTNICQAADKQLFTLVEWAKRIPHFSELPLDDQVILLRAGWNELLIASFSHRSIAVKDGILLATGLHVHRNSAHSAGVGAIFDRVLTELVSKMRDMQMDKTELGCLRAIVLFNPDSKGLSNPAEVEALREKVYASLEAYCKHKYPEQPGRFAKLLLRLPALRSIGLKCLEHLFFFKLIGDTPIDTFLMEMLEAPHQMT
Chain of Bile acid receptor (Homo sapiens) (Q96RI1 whole entry, looked up, the tested form may be a part): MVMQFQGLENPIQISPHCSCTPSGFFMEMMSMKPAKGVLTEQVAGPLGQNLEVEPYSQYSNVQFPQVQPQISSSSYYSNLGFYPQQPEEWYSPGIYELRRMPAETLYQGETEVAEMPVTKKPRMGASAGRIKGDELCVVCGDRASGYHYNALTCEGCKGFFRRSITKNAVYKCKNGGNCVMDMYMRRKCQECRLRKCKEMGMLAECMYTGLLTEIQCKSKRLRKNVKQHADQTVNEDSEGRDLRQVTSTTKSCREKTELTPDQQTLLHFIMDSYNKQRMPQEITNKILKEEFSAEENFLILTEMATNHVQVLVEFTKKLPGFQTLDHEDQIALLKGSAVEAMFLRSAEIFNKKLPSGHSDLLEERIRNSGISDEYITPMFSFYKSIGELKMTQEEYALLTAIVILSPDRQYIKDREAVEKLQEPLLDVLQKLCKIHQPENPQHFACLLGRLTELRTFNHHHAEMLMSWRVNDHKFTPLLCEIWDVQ

CN(N=O)C(N)=O
outcome [1]: inactive | outcome [2]: inactive

CN(C)C(=S)S
outcome [1]: inactive | outcome [2]: inactive | outcome [3]: inactive

Cc1cc(Cl)ccc1OC(C)C(=O)O (stereo not drawn)
outcome [1]: inactive | outcome [4]: inactive | outcome [2]: inactive

CCN(CCO)CCO
outcome [1]: inactive | outcome [4]: inactive | outcome [3]: inactive

Nc1ccc(N)cc1
AC50 [1]: 12.4 µM (active) | outcome [2]: inactive | outcome [3]: inactive

N#CS
outcome [3]: inactive

O=c1[nH]c(=O)n(Cl)c(=O)n1Cl
outcome [2]: inactive | outcome [3]: inactive

Nc1ncn[nH]1
outcome [1]: inactive | outcome [5]: inactive | outcome [3]: inactive

O=C(CBr)c1ccc(O)cc1
outcome [1]: inactive | outcome [5]: inactive | outcome [2]: inactive | outcome [3]: inactive

Clc1cccc(Cl)c1
outcome [1]: inactive | outcome [3]: inactive

COc1ccc(N)cc1
AC50 [3]: 13.8 µM (active)

O=[N+]([O-])c1ccccc1O
outcome [1]: inactive | outcome [3]: inactive

CC(C)(C)c1ccccc1O
outcome [1]: inactive | outcome [2]: inactive | outcome [3]: inactive

C=CCN=C=S
outcome [4]: inactive | outcome [5]: inactive | outcome [2]: inactive

CCOP(=S)(OCC)O/N=C(\C#N)c1ccccc1
AC50 [1]: 50 µM (active) | AC50 [5]: 32.5 µM (active) | outcome [2]: inactive | outcome [3]: inactive

COC(=O)Nc1cccc(OC(=O)Nc2cccc(C)c2)c1
outcome [1]: inactive | outcome [2]: inactive | outcome [3]: inactive

O=c1nc(O)n(Cl)c(=O)n1Cl
outcome [2]: inactive | outcome [3]: inactive

COc1nn(C(=O)NS(=O)(=O)c2ccccc2OC(F)(F)F)c(=O)n1C
outcome [1]: inactive | outcome [2]: inactive | outcome [3]: inactive

O=C(O)COc1ccc(Cl)cc1
outcome [1]: inactive | outcome [4]: inactive | outcome [2]: inactive

O=CCCl
outcome [1]: inactive | outcome [4]: inactive | outcome [2]: inactive

CC(C)=CC1C(C(=O)OCc2cccc(Oc3ccccc3)c2)C1(C)C (stereo not drawn)
outcome [1]: inactive | outcome [4]: inactive | outcome [5]: inactive | outcome [2]: inactive | outcome [3]: inactive
